SMILES strings stand for the structures. About 83,000 compounds went through this panel and 20% of them were active in at least one assay; those are over-represented in the sample as a whole.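 Negative percent growth values reflect cell death: -40 means 40% of the cells present at the start died, and -100 means all died.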 Unmarked numbers belong to inactive results. The source made the active and inactive calls. The calls were made as follows: active = growth percent below 10; inactive = the rest.

Common to all, as to experiment: NCI-60 one-dose screen, 48 h (100 = growth as untreated, 0 = no growth, -100 = all killed)
Common to all, as to details: 10 µM unless noted

For test [1], the system named is SR leukemia.
The test system of test [2] is RPMI-8226 leukemia.
Test [3] relates to OVCAR-8 ovarian.
Test [4] has as its system OVCAR-5 ovarian.
In test [5] the test system is OVCAR-4 ovarian.
In test [6] the test system is SK-OV-3 ovarian.
The test system of test [7] is IGROV1 ovarian.
The test system of test [8] is OVCAR-3 ovarian.
Test [9] has as its system HS 578T breast.
Test [10] deals with NCI/ADR-RES ovarian.
The subject of test [11] is T-47D breast.
Test [12] deals with BT-549 breast.
The test system of test [13] is MDA-MB-435 melanoma.
For test [14], the system named is SW-620 colon.
For test [15], the system named is MCF7 breast.
The test system of test [16] is HCT-116 colon.
The subject of test [17] is HCC-2998 colon.
Test [18] relates to KM12 colon.

For the compound `Cc1ccc2c(n1)C(=O)C(Cl)=C(Nc1ccc(C(=O)OC(C)(C)C)cc1)C2=O`, the growth was -11.5% [9.25 µM] (active) in test [1]; -0.459% [9.25 µM] (active) in test [2]; 80.3% [9.25 µM] in [3]; 127% [9.25 µM] in test [4]; 42.7% [9.25 µM] in [5]; 101% [9.25 µM] in test [6]. In addition, the growth is 84.8% [9.25 µM] in test [7]; 1.44% [9.25 µM] (active) in test [8]; 101% [9.25 µM] in test [9]; 84.9% [9.25 µM] in test [10]; -8.23% [9.25 µM] (active) in test [11]; 84% [9.25 µM] in test [12]. Also, the growth was 87.6% [9.25 µM] in [13]; -42% [9.25 µM] (active) in test [14]; 11.3% [9.25 µM] in test [15]; -70.5% [9.25 µM] (active) in test [16]; 103% [9.25 µM] in [17]; 105% [9.25 µM] in [18].
Consider `Clc1ccc(CSc2nnc(-c3ccc(Cl)cc3)n2-c2ccccc2)cc1`, for which the growth was 91.7% in test [1]; 94.4% in test [2]; 46.3% in test [3]; 104% in [4]; 16% in test [5]; 48.3% in [6]. The growth in [7] is 75.9%; in test [8] it was 101%; in test [9], 43.7%; in test [10] it was 54.2%; in [11], 80.9%; in [12], 58.6%. Moreover, the growth in test [13] was 90%; in test [14], 91.6%; in test [15], 84.5%; in test [16], 75.3%; in [17], 95.8%; in test [18], 92.6%.
Consider `CCCCCCOC(=O)c1cc(-c2ccc(F)cc2)nc2ccccc12`, for which the growth in test [1] is 107%; in test [2], 110%; in test [3], 98.1%; in [4], 102%; in [5], 101%; in [6], 87.4%. In addition, the growth in test [7] was 88.3%; in test [8], 104%; in test [9], 94.1%; in test [10], 96.1%; in test [11], 88.8%; in [12] it was 103%. Also, the growth in test [14] was 93.5%; in test [15], 91.5%; in [16], 93.3%; in test [17], 106%; in test [18], 96.1%.
Turning to `C#CCN(C)CCCOc1ccc(NC(=O)CCCCCCC(=O)NO)cc1Cl`, the growth in [1] was 13.7%; in test [2] it was 0.211% (active); in test [3], 17.7%; in test [4], 12.8%; in test [5] it was 41.9%; in test [6] it was 18.2%. Moreover, the growth in test [7] was 17%; in test [8], 27.8%; in [9], 19.7%; in test [10], 65.4%; in [11] it was -2.41% (active); in [12], 44.9%. In addition, the growth in [13] is -0.594% (active); in [14], 11.7%; in test [15], 13.4%; in [16], 2.96% (active); in test [17], 12.9%; in test [18] it was 24.8%.
Turning to `CC(=O)OC[C@]12CC[C@@H](C(=O)/C=C/c3cccnc3)[C@@H]1[C@H]1CC[C@@H]3[C@@]4(C)CC[C@H](OC(C)=O)C(C)(C)[C@@H]4CC[C@@]3(C)[C@]1(C)CC2`, the growth in [1] was 6.42% (active); in test [2], -5.49% (active); in [3] it was 23.2%; in test [4] it was 15.1%; in [5], 21.9%; in test [6] it was 65.8%. The growth in test [7] is -12.9% (active); in test [8], 8.9% (active); in test [9] it was 14.5%; in test [10] it was -14.2% (active); in test [11], -16.7% (active); in [12], -12.6% (active). The growth in test [13] is -1.17% (active); in test [14] it was 7.96% (active); in test [15], -26.8% (active); in [16], -61.2% (active); in [17], -63.2% (active); in test [18] it was 18.5%.
In the case of `CC1=C(C)C(=O)C(Nc2ccc(C)cc2)=C(Br)C1=O`, the growth is 43.6% in test [1]; 55.2% in test [2]; 92.7% in [3]; 108% in test [4]; 75.6% in test [5]; 85.5% in test [6]. Moreover, the growth in test [7] is 94.5%; in test [8], 105%; in [9], 96.7%; in test [10] it was 95.7%; in [11] it was 15.7%; in test [12] it was 104%. Also, the growth in test [13] is 103%; in test [14] it was 103%; in test [15] it was 76%; in test [16], 35.4%; in test [17], 104%; in test [18] it was 104%.
For `CN1CCN(c2ccc(Nc3nc(NCCNC(=O)c4ccccc4)c4sccc4n3)cc2)CC1`, the growth is 5.68% (active) in test [1]; 33.4% in [2]; 62.4% in [3]; 84.1% in test [4]; 55.4% in test [5]; 123% in [6]. Besides, the growth was 87.9% in test [7]; 76.9% in test [8]; 81% in test [9]; 91.7% in [10]; 18.1% in [11]; 58.8% in [12]. For the same compound, the growth in test [13] was 59.3%; in test [14], 49.1%; in [15] it was 25.7%; in test [16], 0.236% (active); in [17] it was 84%; in test [18], 59.6%.
Consider `CC1(C)CC[C@]23CC[C@]4(C)[C@H](CC[C@@H]5[C@@]6(C)CC[C@H](N)C(C)(C)[C@@H]6CC[C@]54C)[C@H]2[C@H]1OC3`, for which the growth in [1] is -22.5% (active); in test [2], -24.1% (active); in test [3] it was 85.6%; in [4] it was 112%; in [5] it was 96.7%; in [6] it was 101%. Moreover, the growth in test [7] was 69.9%; in test [8], 70.2%; in test [9], 94.4%; in test [10], 2.93% (active); in [11] it was 88.1%; in test [12], 88.9%. Besides, the growth in test [13] is 90.6%; in test [14], -44.3% (active); in test [15], -8.5% (active); in test [16], -82.7% (active); in test [17], -15.9% (active); in test [18], 18%.
With `COc1ccccc1Cn1cc(C#N)c(N)c1C(=O)c1ccc(Br)cc1`, the growth in test [1] was 112%; in test [2], 93.7%; in test [3], 98.3%; in test [4], 104%; in test [5] it was 73.8%; in [6], 107%. Besides, the growth is 91.6% in test [7]; 104% in test [8]; 94.4% in [9]; 93.6% in test [10]; 74.1% in [11]; 103% in test [12]. For the same compound, the growth in test [14] was 100%; in test [15], 91.5%; in test [16], 93.9%; in [17] it was 103%; in [18], 96.5%.

The values are drawn from PubChem BioAssay (NCI).
